# Measured values from PubChem BioAssay (NCI).
# About 83,000 compounds went through this panel and 20% of them were active in at least one assay; those are over-represented in the sample as a whole.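 The test compound was applied at a single concentration to cells in 96-well plates for 48 hours, and percent growth was recorded.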 Calls of active or inactive are those of the source. How the source made its calls: active means growth percent below 10; inactive means the rest.
# Tested on: U251 CNS
# Experiment: NCI-60 one-dose screen, 48 h (100 = growth as untreated, 0 = no growth, -100 = all killed)
# Conditions: 10 µM
row,SMILES,growth
1,O=S(=O)(Nc1ncccn1)c1ccc(-n2c(-c3ccc(Br)cc3)nc(-c3ccccc3)c2-c2ccccc2)cc1,30.8% (inactive)
2,Clc1cccc(N/N=C/c2c[nH]c3ccccc23)n1,34.7% (inactive)
3,COc1ccc2c(c1)N=C(C(=O)O)/C2=C/c1sc(Nc2ccc(O)cc2)nc1O,67.7% (inactive)
4,CCCCCc1ccc(S(=O)(=O)N(C(C)=O)c2cc(-c3csc(N(C)C(C)=O)n3)ccc2N2CCN(C)CC2)cc1,-36.2% (active)

# Tested on: PC-3 prostate
# Experiment: as above
# Conditions: 10 µM
row,SMILES,growth
1,Cc1ccc(/C=C/C(=O)c2ccc(NC(=O)CSc3nnc(-c4c[nH]c5ccccc45)n3-c3ccccc3)cc2)cc1,71.8% (inactive)
2,O=C(Nc1nc2ccc([N+](=O)[O-])cc2s1)Nc1cc(Cl)ccc1I,-14.7% (active)
3,Cc1ccc(C(=O)CSc2nnc(-c3c[nH]c4ccccc34)n2-c2ccccc2)cc1,43% (inactive)
4,COc1ccc2[nH]c(O)c(N=NC(=O)c3cc(-c4ccc(C)cc4)nc4ccccc34)c2c1,93.6% (inactive)
5,Cn1cc(/C=N/Nc2cccc(Cl)n2)c2ccccc21,58.4% (inactive)
6,N#Cc1ccc(-c2nn(-c3ccc(C(=O)O)cc3)cc2CNc2ccc(Cl)cc2)cc1,65.2% (inactive)
7,O=c1[nH]c2ccccc2cc1CSc1ccc(Nc2nccc(-c3ccc4ccccc4c3)n2)cc1,1.09% (active)
8,OCCCNc1oc(-c2ccccc2)nc1[P+](c1ccccc1)(c1ccccc1)c1ccccc1,9.56% (active)
9,COc1ccc(C(=O)/C=C/c2cc(C(F)(F)F)cc(C(F)(F)F)c2)cc1S(N)(=O)=O,-14.4% (active)
10,CS(=O)(=O)Nc1ccc(-c2ccc3c(c2)ncn3-c2ccc(NC(=O)Nc3ccc(Cl)c(C(F)(F)F)c3)cc2)cc1,-57.5% (active)
11,O=c1nc(-c2ccccc2)cc(-c2cc3ccccc3nc2Cl)[nH]1,31.8% (inactive)
12,COc1cccc(/C=C2\N=C(C)N(CCc3ccc(S(N)(=O)=O)cc3)C2=O)c1,98.4% (inactive)
13,O=S(=O)(Nc1ncccn1)c1ccc(-n2c(-c3ccccc3)nc(-c3ccccc3)c2-c2ccccc2)cc1,67.8% (inactive)
14,Cc1ccc(-c2nc(Nc3ccc(S(N)(=O)=O)cc3)c3ccccc3n2)cc1,39.5% (inactive)
15,COc1ccc(C(C)=C(c2ccc(OCCCN(C)C)cc2)c2ccc(OCCCN(C)C)cc2)cc1,-82.3% (active)
16,COC[C@@H](CC(C)C)N=C1NC(=O)/C(=C/c2ccc3ncsc3c2)N1,30.9% (inactive)
17,Cc1ccc(-c2nc3ccc(C(=O)N=Nc4c(O)[nH]c5ccc(Cl)cc45)cc3[nH]2)cc1,-51.9% (active)
18,COc1cccc(/C=N/NC(=O)c2ccc3nc(-c4ccc(Cl)cc4)[nH]c3c2)c1O,-55.1% (active)
19,N#Cc1ccc(-c2nn(-c3ccc(C(=O)O)cc3)cc2CNc2ccc(Oc3ccccc3)cc2)cc1,29.5% (inactive)
20,CC(=O)c1ccc(Nc2nc(SCCC(C)C)nc(-c3ccc(F)cc3)c2C#N)cc1,80.2% (inactive)
21,Cc1cc(C)nc(NS(=O)(=O)c2ccc(N/C(N)=N/c3nccc(-c4ccccc4)n3)cc2)n1,65.4% (inactive)
22,COc1cccc(-c2ccnc(/N=C(\N)Nc3ccc(S(=O)(=O)Nc4nc(C)cc(C)n4)cc3)n2)c1,91.2% (inactive)
23,CC(=O)C1=C(C)NC(SCC(=O)Nc2ccc(S(=O)(=O)Nc3cc(C)on3)cc2)=NC1c1ccccc1 (stereo not drawn),109% (inactive)
24,COc1cccc2nc(Nc3ccc(F)c(NC(=O)c4ccc(CN5CCN(C)CC5)c(C(F)(F)F)c4)c3)ccc12,-8.36% (active)
25,CNCc1cccc2c1OCCCCCC[C@@](C)(O)CC1(CC1)S(=O)(=O)c1ccc(cc1)-c1cnc(N)c(n1)C(=O)N2,-59% (active)
26,CN(C)c1ccc(/C=C/c2nc3ccccc3c(=O)n2CC(=O)Nc2ccccc2)cc1,67.5% (inactive)
27,O=C1CCC(N2Cc3c(C#CCCCNC(=O)c4ccc(NC(=O)[C@@H]5NC6(CCCCC6)[C@@]6(C(=O)Nc7cc(Cl)ccc76)[C@H]5c5cccc(Cl)c5F)cc4)cccc3C2=O)C(=O)N1 (stereo partly drawn),51.8% (inactive)
28,O=C(N/N=C/c1ccc(-c2cccc([N+](=O)[O-])c2)o1)c1[nH]c2ccc(Br)cc2c1-c1ccccc1,18.8% (inactive)
29,O=C(c1ccc(Cl)cc1)C1[C@H](c2ccccc2Br)[C@@H](c2ccccc2)NC12C(=O)Nc1ccc(Br)cc12 (stereo partly drawn),6.63% (active)
